AC50 and outcome data for ten molecules are collected here from PubChem BioAssay (EPA / NIEHS).

Molecules are shown by their SMILES. “And” between values parts separate entries of the source, which are not always exact repeats. Identical values can stand only once. Inconclusive results are not listed. Some structures have more than one record in an assay (separate samples or runs), and their calls can disagree. The source made the active and inactive calls. Rule for the calls: active = hit-call score of the fitted dose curve at least 0.9, where 1 is the maximum; inconclusive = response in the unintended direction; inactive = score below 0.9.

The test system of test [1] is frog Estrogen Receptor (ER), gene 398734. Kind of test: ATG_frER1_XSP2: Attagene TRANS-FACTORIAL Multi-Species (XSP2) HepG2 Assay for frog Estrogen Receptor (ER) (AID 2283821).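 Note: hits raise reporter mRNA above DMSO baseline so potency means agonist or activator.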 The procedure, abridged:
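HepG2 cells transiently transfected with multiplexed GAL4-UAS reporter units expressing chimeric NR-Gal4 proteins (TRANS format) were dosed for 24 h. Reporter mRNA was quantified by RT-PCR, FAM primer extension, HpaI digestion and capillary electrophoresis; gain of signal relative to DMSO.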

Test [2] relates to zebrafish Estrogen Receptor (ER2b), gene 317733. Kind of test: ATG_zfER2b_XSP2: Attagene TRANS-FACTORIAL Multi-Species (XSP2) HepG2 Assay for zebrafish Estrogen Receptor (ER2b) (AID 2283823).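 Note: fitted upward as reporter gain over DMSO so potency reflects activation.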 Put shortly:
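Read-out: fluorescent reporter mRNA, measured by RT-PCR then capillary electrophoresis after HpaI digestion. HepG2 cells carried transiently transfected multi-reporter TRANS constructs (NR-Gal4 chimeras); 24 h chemical exposure; activity scored upward versus DMSO control.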

For test [3], the target named is Estrogen receptor (Homo sapiens) (UniProt P03372). The experiment in a line: ATG_hERa_XSP2: Attagene TRANS-FACTORIAL Multi-Species (XSP2) HepG2 Assay for human Estrogen Receptor (ERa) (AID 2283827). Put shortly: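 Trans-activation of exogenous human ERa-Gal4 chimera read in HepG2 as reporter transcript after 24 h exposure; medium included 3 nM 6-alpha-fluorotestosterone and 1.5 nM norgestrel. Quantified by RT-PCR with capillary electrophoresis, positive-direction fitting against DMSO.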

The target in test [4] is Peroxisome proliferator-activated receptor gamma (Homo sapiens) (UniProt P37231). Kind of test: ATG_hPPARg_XSP2: Attagene TRANS-FACTORIAL Multi-Species (XSP2) HepG2 Assay for human Peroxisome Proliferator-activated Receptor gamma (PPARg) (AID 2283829).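 Note: actives raise reporter mRNA above DMSO so AC50 reflects PPARg activation.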 Put shortly: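 HepG2 cells transiently transfected with multiplexed GAL4-UAS reporter units for chimeric NR-Gal4 receptors, dosed 24 h. Reporter mRNA quantified by RT-PCR, 6-FAM labeling, HpaI digestion and capillary electrophoresis; gain-of-signal fitted against DMSO baseline.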

For test [5], the target named is Nuclear receptor subfamily 1 group I member 2 (Mus musculus) (UniProt O54915). The experiment in a line: ATG_mPXR_XSP2: Attagene TRANS-FACTORIAL Multi-Species (XSP1) HepG2 Assay for mouse Pregnane X Receptor (PXR) (AID 2283831). Put shortly: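 HepG2 cells transiently transfected with GAL4-UAS reporter units expressing chimeric NR-GAL4 proteins; reporter mRNA measured 24 h after dosing by RT-PCR with 6-FAM labelling and capillary electrophoresis, gain of signal relative to DMSO.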

Test [6] concerns the target zebrafish Thyroid Hormone Receptor alpha (TRa), thraa (gene 30670) (UniProt Q98867). Kind of test: ATG_zfTRa_XSP2: Attagene TRANS-FACTORIAL Multi-Species (XSP1) HepG2 Assay for zebrafish Thyroid Hormone Receptor alpha (TRa) (AID 2283832).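 Note: actives raise zebrafish TRa-Gal4 reporter transcript above DMSO baseline.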 Put shortly:
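Chimeric zebrafish TRa-Gal4 activity read in transfected human HepG2 as GAL4-UAS reporter transcripts, 24 h post-dose, via RT-PCR with labeled primer extension and capillary electrophoresis. Medium also carries 3 nM 6-alpha-fluorotestosterone and 1.5 nM norgestrel; DMSO baseline.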

The nature of test [7]: ATG_M_32_XSP2: Attagene TRANS-FACTORIAL Multi-Species (XSP2) HepG2 Assay for M19 Transcription Factor (Internal Marker) (AID 2283826). The procedure:
ATG_XSP2_multi-species_TRANS is a cell-based, multiplexed assay created by modifying the existing Attagene TRANS-FACTORIAL system to include a panel of nuclear receptors from some or all the following species: human (Homo sapiens), mouse (Mus musculus), frog (Xenopus laevis), zebrafish (Danio rerio), chicken (Gallus gallus), and turtle (Chrysemys picta). The ECOTOX-FACTORIAL format uses HepG2, a human liver cell line, with measurements taken at 24 hours after chemical dosing in a 24-well plate. Xsp2 included 3 nM 6-alpha-fluorotestosterone and 1.5 nM norgestrel to stimulate the androgen receptor.ATG_M_32_XSP2 is one of 29 assay components measured or calculated from the ATG_XSP2_multi-species_TRANS assay. It is designed to make measurements of mRNA induction, a form of inducible reporter, as detected with fluorescence intensity signals by Reverse transcription polymerase chain reaction (RT-PCR) and Capillary electrophoresis technology.This assay endpoint, ATG_M_32_XSP2, was analyzed in the positive analysis fitting direction relative to DMSO as the negative control and baseline of activity. Using a type of inducible reporter, measures of mRNA for gain-of-signal activity can be used to understand the background control at the transcription factor-level as they relate to the gene. Furthermore, this assay endpoint can be referred to as a secondary readout, because this assay has produced multiple assay endpoints where this one serves a background control function. To generalize the intended target to other relatable targets, this assay endpoint is annotated to the background measurement intended target family, where the subfamily is internal marker.
Human liver HepG2 cells are transiently transfected with multiple reporter transcription units (MRTUs) in 6-well plates using FuGene 6 reagent (Roche; 3 ml FuGene/1 mg DNA). The MRTU constructs are regulated by a cis-regulating element (promoter). […] A major difference between the CIS and TRANS system is that in CIS activities of endogenous TFs are measured, whereas the TRANS assay evaluates changes in activities of exogenous, chimeric NR-Gal4 proteins. […] At the end of 24 hour incubation, total RNA was isolated using TriZol reagent (Invitrogen). The isolated RNA is then reverse-transcribed using oligo(dT) primer and Mo-MLV reverse transcriptase (Invitrogen) with DNAse I (Ambion) treatment for 30 min. The one-tenth of the produced cDNA was amplified by PCR using Taq DNA polymerase (Invitrogen) and two reporter sequence-specific primers. The PCR products were fluorescently labeled by primer extension with 6-arboxyfluorescein (6-FAM) 5'-labeled reporter sequence-specific primer (2 min at 95 C, 20 s at 68 C and 10 min at 72 C) and these products were digested with 5U of HpaI (New England Biolabs) for 2h at 37 C. The fragments were purified using Qiaquick PCR columns (Qiagen), analyzed on an ABI 3130xL genetic analyzer (Applied Biosystems) with peak positions identified by using a set of X-rhodamine (ROX)-labeled MapMarker1000 molecular weight standards (BioVentures). The raw capillary electrophoresis data was processed using Attagraph software (Attagene).

The subject of test [8] is chicken Androgen Receptor (AR), gene 422165. The experiment in a line: ATG_chAR_XSP2: Attagene TRANS-FACTORIAL Multi-Species (XSP2) HepG2 Assay for chicken Androgen Receptor (AR) (AID 2283819).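 Note: hits raise reporter mRNA above DMSO so potency is for activation.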 As for the experimental part: (§1) ATG_XSP2_multi-species_TRANS is a cell-based, multiplexed assay created by modifying the existing Attagene TRANS-FACTORIAL system to include a panel of nuclear receptors from some or all the following species: human (Homo sapiens), mouse (Mus musculus), frog (Xenopus laevis), zebrafish (Danio rerio), chicken (Gallus gallus), and turtle (Chrysemys picta). The ECOTOX-FACTORIAL format uses HepG2, a human liver cell line, with measurements taken at 24 hours after chemical dosing in a 24-well plate. Xsp2 included 3 nM 6-alpha-fluorotestosterone and 1.5 nM norgestrel to stimulate the androgen receptor.ATG_chAR_XSP2 is one of 29 assay components measured or calculated from the ATG_XSP2_multi-species_TRANS assay. It is designed to make measurements of mRNA induction, a form of inducible reporter, as detected with fluorescence intensity signals by Reverse transcription polymerase chain reaction (RT-PCR) and Capillary electrophoresis technology.The assay endpoint ATG_chAR_XSP2 was analyzed in the positive analysis fitting direction relative to DMSO as the negative control and baseline of activity. […] Furthermore, this assay endpoint can be referred to as a primary readout, because this assay has produced multiple assay endpoints where this one serves a reporter gene function. […]

Test [9] can be described thus: ATG_M_19_XSP2: Attagene TRANS-FACTORIAL Multi-Species (XSP2) HepG2 Assay for M32 Transcription Factor (Internal Marker) (AID 2283822). Put shortly:
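Internal background marker in a multi-species nuclear receptor TRANS panel: transfected HepG2 cells exposed 24 h, with 3 nM 6-alpha-fluorotestosterone and 1.5 nM norgestrel present. Readout is RT-PCR of reporter transcripts resolved by capillary electrophoresis, gain-of-signal versus DMSO.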

The test system of test [10] is zebrafish Androgen Receptor (AR), gene 100005148. The experiment in a line: ATG_zfAR_XSP2: Attagene TRANS-FACTORIAL Multi-Species (XSP2) HepG2 Assay for zebrafish Androgen Receptor (AR) (AID 2283825).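 Note: hits raise reporter mRNA above DMSO so AC50 reflects agonist-type gain.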 As for the experimental part: as §1, with “receptor.ATG_zfAR_XSP2” for “receptor.ATG_chAR_XSP2”, “ATG_zfAR_XSP2” for “ATG_chAR_XSP2”

Nuclear receptor subfamily 1 group I member 2 (Mus musculus), sequence (O54915 whole entry, looked up, the tested form may be a part): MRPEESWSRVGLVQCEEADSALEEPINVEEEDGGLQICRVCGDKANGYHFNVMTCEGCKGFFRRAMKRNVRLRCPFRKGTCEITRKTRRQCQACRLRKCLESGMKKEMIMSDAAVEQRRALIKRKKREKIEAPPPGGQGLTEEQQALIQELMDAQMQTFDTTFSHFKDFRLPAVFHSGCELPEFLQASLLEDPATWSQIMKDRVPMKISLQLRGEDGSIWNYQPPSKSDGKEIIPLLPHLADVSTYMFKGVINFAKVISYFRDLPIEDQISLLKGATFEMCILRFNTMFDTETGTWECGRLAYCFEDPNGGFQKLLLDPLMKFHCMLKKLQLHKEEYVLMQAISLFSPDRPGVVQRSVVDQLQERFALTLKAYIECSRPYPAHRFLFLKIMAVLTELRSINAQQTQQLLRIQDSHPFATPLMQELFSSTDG
Estrogen receptor (Homo sapiens), sequence (P03372 whole entry, looked up, the tested form may be a part): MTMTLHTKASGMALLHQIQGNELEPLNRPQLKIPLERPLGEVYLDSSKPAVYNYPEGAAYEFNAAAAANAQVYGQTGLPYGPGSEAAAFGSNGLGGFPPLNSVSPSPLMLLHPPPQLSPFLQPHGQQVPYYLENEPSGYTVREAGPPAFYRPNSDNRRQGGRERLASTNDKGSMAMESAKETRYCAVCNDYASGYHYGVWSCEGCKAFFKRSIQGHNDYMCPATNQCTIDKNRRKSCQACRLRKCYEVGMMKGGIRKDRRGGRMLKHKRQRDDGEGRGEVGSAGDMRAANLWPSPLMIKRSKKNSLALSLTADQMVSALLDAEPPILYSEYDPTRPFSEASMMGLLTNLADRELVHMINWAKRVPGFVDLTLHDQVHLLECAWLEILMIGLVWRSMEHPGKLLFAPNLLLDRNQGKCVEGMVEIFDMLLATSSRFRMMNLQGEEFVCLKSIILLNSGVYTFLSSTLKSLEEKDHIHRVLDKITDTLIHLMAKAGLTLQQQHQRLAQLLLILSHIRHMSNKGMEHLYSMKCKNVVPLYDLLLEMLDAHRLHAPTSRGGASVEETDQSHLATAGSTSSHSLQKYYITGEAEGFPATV
zebrafish Thyroid Hormone Receptor alpha (TRa), thraa (gene 30670), sequence (Q98867 whole entry, looked up, the tested form may be a part): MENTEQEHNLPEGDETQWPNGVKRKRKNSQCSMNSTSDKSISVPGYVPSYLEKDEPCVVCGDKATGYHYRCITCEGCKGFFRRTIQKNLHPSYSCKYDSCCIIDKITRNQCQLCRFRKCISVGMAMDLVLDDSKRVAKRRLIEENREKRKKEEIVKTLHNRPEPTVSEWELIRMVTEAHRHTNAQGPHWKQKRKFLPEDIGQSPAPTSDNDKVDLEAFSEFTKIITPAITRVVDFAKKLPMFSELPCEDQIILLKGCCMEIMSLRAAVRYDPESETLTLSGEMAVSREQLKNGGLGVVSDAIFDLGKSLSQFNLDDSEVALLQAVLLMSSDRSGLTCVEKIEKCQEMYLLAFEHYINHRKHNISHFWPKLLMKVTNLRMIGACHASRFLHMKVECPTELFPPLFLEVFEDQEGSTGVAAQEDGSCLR
Peroxisome proliferator-activated receptor gamma (Homo sapiens), sequence (P37231 whole entry, looked up, the tested form may be a part): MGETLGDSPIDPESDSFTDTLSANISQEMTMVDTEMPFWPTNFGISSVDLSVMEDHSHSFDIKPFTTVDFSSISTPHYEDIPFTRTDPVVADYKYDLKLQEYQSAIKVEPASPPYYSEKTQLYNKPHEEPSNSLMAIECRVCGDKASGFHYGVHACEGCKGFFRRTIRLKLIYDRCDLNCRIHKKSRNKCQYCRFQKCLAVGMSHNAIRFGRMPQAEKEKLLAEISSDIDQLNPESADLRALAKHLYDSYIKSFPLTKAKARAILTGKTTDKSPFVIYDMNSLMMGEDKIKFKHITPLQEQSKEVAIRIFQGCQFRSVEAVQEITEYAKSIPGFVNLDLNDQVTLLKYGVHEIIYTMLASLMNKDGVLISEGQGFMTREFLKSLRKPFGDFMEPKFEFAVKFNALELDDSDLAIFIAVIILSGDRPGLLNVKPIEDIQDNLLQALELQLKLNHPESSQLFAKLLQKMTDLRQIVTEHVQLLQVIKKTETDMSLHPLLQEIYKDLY

On to `C=C(C)CN(CC)c1c([N+](=O)[O-])cc(C(F)(F)F)cc1[N+](=O)[O-]`, for which the AC50 (in general, the concentration giving half of the maximal activity seen) in [1] was 6.84 µM (active) and 32.4 µM (active); in test [2] it was 33.3 µM (active) and 38 µM (active); in [3] it was 7.36 µM (active) and 44.2 µM (active); in test [4], 41 µM (active) and 23 µM (active); in test [5], 3.92 µM (active) and 2.8 µM (active). Besides, the result in [6] was inactive.

As to `CC1(C)C(C=C(Cl)Cl)C1C(=O)OC(C#N)c1cccc(Oc2ccccc2)c1` (centres undefined), the AC50 in [1] was 21.1 µM (active); in [2], 100 µM (active); in test [3], 17.5 µM (active); in test [4] it was 14.2 µM (active); in test [5] it was 2.65 µM (active). The molecule was called inactive in test [7] and in test [6].

As to `CSC(=O)c1c(C(F)F)nc(C(F)(F)F)c(C(=O)SC)c1CC(C)C`, the outcome in test [8], in test [1], in test [9] and in [7] was inactive. Besides, the AC50 in [2] is 15.7 µM (active); in test [3] it was 3.05 µM (active); in test [4], 6.53 µM (active); in [5] it was 0.442 µM (active).

As to `Cc1c(COC(=O)[C@@H]2[C@H](/C=C(\Cl)C(F)(F)F)C2(C)C)cccc1-c1ccccc1`, the AC50 in [1] is 49.3 µM (active); in test [2], 100 µM (active); in test [3], 26.1 µM (active); in test [5], 2 µM (active). Further, the call in test [9], in test [10], in test [4] and in test [6] was inactive.

`CCN(CC)C(=O)C(C)Oc1cccc2ccccc12` (centres undefined): the result in [1], in test [7] and in test [6] was inactive. The AC50 in [2] was 65.7 µM (active); in [3], 7.99 µM (active); in [4] it was 39.8 µM (active); in test [5], 6.17 µM (active).

In the case of `CC(C)NC(=O)N1CC(=O)N(c2cc(Cl)cc(Cl)c2)C1=O`, the call in [1], in test [9], in test [2], in test [10], in test [7] and in [6] was inactive. The AC50 in test [3] is 6.97 µM (active); in [4], 33.2 µM (active); in [5], 6.7 µM (active).

Regarding `CC1(C)CCC(=Cc2ccc(Cl)cc2)C1(O)Cn1cncn1` (centres undefined), the outcome in [1], in test [9], in test [7], in test [4] and in test [6] was inactive. In addition, the AC50 in [2] is 115 µM (active); in [3] it was 13.4 µM (active); in test [5] it was 6.24 µM (active).

`COP(=S)(OC)SCn1nnc2ccccc2c1=O`: the AC50 in [1] was 29.1 µM (active) and 5.67 µM (active); in test [2], 132 µM (active); in test [3] it was 24.7 µM (active); in [4] it was 93.7 µM (active) and 23.2 µM (active). Moreover, the molecule was classed as inactive in test [2], in test [3] and in test [5].

As to `N#Cc1c[nH]cc1-c1cccc2c1OC(F)(F)O2`, the AC50 in [1] was 4.14 µM (active); in [2], 23.2 µM (active) and 17.5 µM (active); in [3] it was 1.51 µM (active); in test [4], 14 µM (active) and 21.7 µM (active); in test [5] it was 6.52 µM (active) and 6.26 µM (active); in test [6] it was 27 µM (active). Further, the result in [1] and in test [6] was inactive.

Take `COP(=S)(OC)Oc1ccc([N+](=O)[O-])c(C)c1`: the AC50 in [1] is 50.4 µM (active); in [2], 54.5 µM (active); in test [3], 32.5 µM (active); in [4], 55.8 µM (active); in test [5] it was 4.6 µM (active). Besides, the outcome in test [6] was inactive.
